Here are results for 39 molecules from PubChem BioAssay (NCI).

This is part of a sample that, as a whole, favours compounds with a hit. Of some 79,000 tested, about 15% had one in any assay. Calls of active or inactive are those of the source. Cut-off read from the data, not from the text of the source: active = growth inhibition above about 70%; inactive = the rest.

The nature of this test: NCI Yeast Anticancer Drug Screen. Data for the wt1 strain (AID 149).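 Note: 0% = growth of vehicle-treated wt1 cultures.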 To be noted: S. cerevisiae wt1 strain (SPY 50644) growth inhibition; at 11.0 µM; stronger effect = higher value. An outline of the steps:
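Compounds are added to wt1 yeast cultures. Growth is then measured. Inhibition is expressed relative to vehicle-treated controls.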
On to `C/C(=N\NC(=S)SCc1ccccc1)c1ccccn1`, for which the growth inhibition was 58% (inactive).
On to `CC[C@@]1(O)C(=O)OCc2c1cc1n(c2=O)Cc2cc3c(N)cccc3nc2-1`, for which the growth inhibition was 7% (inactive).
As for `CN(C)c1ccc(Sc2ccc3nc(N)nc(N)c3c2)cc1`, the figure is 10% (inactive); as for `CC(=O)OCCOCNC(=S)N/N=C(\C)c1cnccn1`, 5% (inactive).
`COc1ccc(C2c3cc4c(cc3OC(C)(O)C2C)OCO4)c(OC)c1` (centres undefined): the growth inhibition was -2% (inactive).
Turning to `COc1cc(C2SCC(=O)N2c2ccc(-c3ccc(-n4c(-c5ccccc5)nc5ccccc5c4=O)cc3)cc2)cc(OC)c1OC` (centres undefined), the growth inhibition is 0% (inactive).
As for `COc1ccc(Br)c(C(=O)Sc2nnnn2-c2cccc(Cl)c2)c1`, the figure is 22% (inactive); as for `O=C(NNc1ccnc2cc(Cl)ccc12)/C(=C\c1ccccc1Cl)NC(=O)c1ccccc1`, 6% (inactive).
On to `CSC(=S)Nc1cccc(C)n1`, for which the growth inhibition is -25% (inactive).
As to `O=C(/C=C\c1ccc(Cl)cc1Cl)c1cccs1`, the growth inhibition is -5% (inactive).
Take `COc1ccc(-c2cn(-c3ccc(I)cc3)c3ncnc(N)c23)cc1`: the growth inhibition is -10% (inactive).
For `CN(C)c1ccc(C(C#N)=C(C#N)C#N)cc1`, the growth inhibition is -6% (inactive).
As for `COc1cc(/C=C2\CCc3ccccc3C2=O)cc(OC)c1OC`, the growth inhibition was -2% (inactive).
Turning to `CC(C)/C(Cl)=N\OC(=O)Nc1cccc(Cl)c1`, the growth inhibition is -1% (inactive).
Turning to `CC1(C)[C@@H]2CC[C@]1(C)[C@H](OC(=O)CSC#N)C2`, the growth inhibition was 14% (inactive).
Then `NNC(=O)CCc1ccc2ccc3ccccc3c2c1`, with 3% (inactive).
For `COc1ccc(/C(C)=N/OC(=O)c2c(-c3ccccc3Cl)noc2C)cc1CN1CCOCC1`, the growth inhibition was -14% (inactive).
As for `C=CC(C)(O)CCC1C(=C)C(O)CC2C(C)(C)CCCC12C` (centres undefined), the growth inhibition is -17% (inactive).
As for `S=C(Nc1ccc(Cl)c(Cl)c1)SCc1ccc2c(c1)OCO2`, the growth inhibition was 100% (active).
`COc1cc(C2C3=C(COC3=O)Oc3cc4c(cc32)OCO4)ccc1O` (centres undefined): the growth inhibition was -5% (inactive).
Then `S=C(Nc1ccc(Cl)cc1)SC1CCCCC1`, with 47% (inactive); and `Nc1nc(-c2cccnc2)cc(-c2cc(-c3cccnc3)nc(N)n2)n1`, with -1% (inactive).
As for `COC1=CC(=O)C2C(C1=O)C(c1ccc(Cl)cc1)[C@@H]2C` (some centres undefined), the figure is 99% (active); as for `c1ccc(-c2nc3cccnc3s2)cc1`, -2% (inactive).
Then `O=[N+]([O-])c1cc(CCl)ccc1CCl`, with 30% (inactive); and `COc1ccc(/C=C2\SC(=S)N(/C=C/c3nc4ccccc4[nH]c3=O)C2=O)cc1OC`, with 10% (inactive).
On to `CCCN(CCC)CC(O)c1cc(-c2ccc(Cl)cc2)nc2c(C)c(Cl)ccc12` (centres undefined), for which the growth inhibition is 98% (active).
Then `O=C(Nc1ccccc1)OCCc1ccc(Cl)c(Cl)c1`, with -9% (inactive); and `CC(O)C(O)C(O)C(/C=N\Nc1ccccc1)=N/Nc1ccccc1` (centres undefined), with 13% (inactive); and `C#CCCCc1ccccc1`, with -28% (inactive).
On to `CC(=O)Cc1ccc[cH-]1.[Fe+2].c1cc[cH-]c1`, for which the growth inhibition was 14% (inactive).
Then `Cc1cc(I)ccc1N`, with -8% (inactive); and `FC(F)(F)c1cc(NC(=S)N2c3ccccc3-n3cccc3C2c2cccnc2)cc(C(F)(F)F)c1` (centres undefined), with -4% (inactive).
As for `CC(C)(CN1CCCCC1)C(=O)CC(SCCS(=O)(=O)O)c1ccc(Br)cc1` (centres undefined), the figure is 9% (inactive).
Then `C[Si](C)(C)CNC(=O)OCc1ccccc1`, with -3% (inactive); and `CC(C(=O)N1C(=O)N(C(=O)[C@H](C)C(O)c2ccccc2)[C@H](c2ccccc2)[C@H]1c1ccccc1)[C@@H](O)c1ccccc1` (some centres undefined), with -2% (inactive).
With `Oc1cccc2c(Cl)ccnc12`, the growth inhibition is 38% (inactive).
For `O=C1C=CC(=C(c2ccccc2)c2ccccc2)c2ccccc21`, the growth inhibition is 1% (inactive).
As for `S=C(S)NN1CCOCC1`, the figure is 35% (inactive).
